This passage reports AC50 and activity, negative = inhibition results from PubChem BioAssay AID1851 (National Center for Advancing Translational Sciences (NCATS), 2009).

As a reminder, the AC50 is the concentration giving half of the maximal activity seen.

“And” between values parts separate entries of the source, which are not always exact repeats. Equal values may be shown once. Out of some 16,000 compounds screened, about 2,600 (16%) were called active. About 20% were inconclusive and are not listed. Calls follow the shape of the dose curve; as a rule, active = well fitted curve in the direction sought with a large enough effect; inconclusive = small, poorly fitted or top-dose-only effect, or effect the other way; inactive = no such curve, though single readings can be large or run the other way. The list is a sample of the results.
% is scaled to controls: 0 for no effect and ±100 for the full control effect.

This assay deals with Cytochrome P450 2D6 (Homo sapiens) (UniProt P10635). As to the kind of experiment: Cytochrome panel assay with activity outcomes. Particulars: recombinant CYP, pro-luciferin dealkylation, luminescence, p450-cyp2d6; series mostly up to 57.1 µM.
Cytochrome P450 2D6 (Homo sapiens), sequence (P10635 whole entry, looked up): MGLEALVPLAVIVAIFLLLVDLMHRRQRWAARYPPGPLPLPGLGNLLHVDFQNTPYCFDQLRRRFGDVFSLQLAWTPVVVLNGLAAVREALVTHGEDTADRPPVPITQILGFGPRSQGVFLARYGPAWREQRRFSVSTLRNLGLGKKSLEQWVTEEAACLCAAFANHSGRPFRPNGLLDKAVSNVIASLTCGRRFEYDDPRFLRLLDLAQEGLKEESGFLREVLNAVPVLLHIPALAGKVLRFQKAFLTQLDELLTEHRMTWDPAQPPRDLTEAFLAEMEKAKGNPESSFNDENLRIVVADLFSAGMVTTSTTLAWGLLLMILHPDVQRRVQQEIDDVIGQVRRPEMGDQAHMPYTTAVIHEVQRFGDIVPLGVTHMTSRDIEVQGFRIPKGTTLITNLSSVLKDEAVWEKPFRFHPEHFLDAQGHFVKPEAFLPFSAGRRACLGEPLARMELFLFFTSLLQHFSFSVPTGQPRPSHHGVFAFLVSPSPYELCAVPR
Consider `O=C(NCc1ccccn1)C1CC(c2ccc(Cl)c(Cl)c2)=NO1` (stereo not given), for which the AC50 entry was “inactive”. On the same count and under the same terms, the entry for `C[C@@H]1C(=O)N(C)C(=O)c2nc[nH]c21` is “inactive”. Take `CCCCNC(=O)C1CCN(Cc2ccccn2)CC1`: the AC50 is 8.91 µM (active).

As to `O=S(=O)(CC(O)COc1ccccc1Cl)c1ccccc1` (stereo not given), the AC50 entry was “inactive”. In the case of `O=C(Oc1ccc2ccccc2c1Br)N1CCCCCC1`, the AC50 entry was “inactive”. Regarding `S=C1SCN(CCN2CCOCC2)CN1Cc1ccccc1`, the AC50 was 12.6 µM (active). Take `CCOC(=O)N/N=C1/C[C@@H](O)[C@@H](O)[C@@H]2[C@@H]3C(=O)N([C@@H](C)c4ccccc4)C(=O)[C@H]3CC[C@@H]12`: the activity, negative = inhibition is 0.427% [at 11.4 µM] (inactive). Turning to `O=C(O)CSc1cc(-c2ccccc2)nc2ccccc12`, the activity, negative = inhibition is 3.96% [at 11.4 µM] (inactive). As to `O=C(O)c1cc(N=Cc2ccccc2O)cc(C(=O)O)c1`, the activity, negative = inhibition was 7.13% [at 11.4 µM] (inactive).

`COC(=O)c1sccc1-c1ccc(C(=O)Nc2cccc(Cl)c2)o1`: the concentration at half-maximal activity (AC50) was 15.8 µM (active). As to `NC(=O)c1ccc(-c2ncc(-c3ccccc3)o2)cc1`, the AC50 entry was “inactive”. As to `O=C(O)CC[C@@H](NC(=O)c1ccccc1C(=O)O)C(=O)O`, the AC50 result is “inactive”. Still for that read-out and setting: the entry for `COc1ncc2nc(-c3cn(C)c4ccccc34)c(=O)n(Cc3ccc(F)cc3)c2n1` is “inactive”; for `Cn1c(SC2=CS(=O)(=O)c3ccccc32)nc2ccccc21` it is “inactive”.

Take `CC(=O)O[C@]1(C(C)=O)CC[C@@H]2[C@@H]3C=C(Cl)C4=CC(=O)[C@H]5C[C@@H]5[C@]4(C)[C@H]3CC[C@]21C`: the AC50 result is “inactive”.

In the case of `CCC/C=C(\CCC)C(NS(=O)(=O)CC12CCC(CC1=O)C2(C)C)c1ccc(C(=O)OC)cc1` (stereo not given), the AC50 was 5.01 µM (active).

As to `CNC(=O)/C(C#N)=c1\s/c(=C/C(=O)OC)c(=O)n1-c1ccccc1`, the AC50 result was “inactive”. The same measure, in the same setting: the entry for `COCC(=O)N1CCN(c2ccc([N+](=O)[O-])cc2)CC1` is “inactive”. As for `c1ccc(SCCc2ccncc2)cc1`, the concentration at half-maximal activity (AC50) was 2.82 µM (active) and 1.26 µM (active). On the same count and under the same terms, the entry for `CN1CCCC2(CCN(S(=O)(=O)c3ccccc3)CC2)C1` is “inactive”. The same measure, in the same setting: the value for `Cc1c(N2C(=O)CS/C2=N\N=C\c2ccc(Cl)cc2)c(=O)n(-c2ccccc2)n1C` was “inactive”.

As for `O=C(c1ccc2c(c1)N(Cc1ccccc1)C(=O)CS2)N1CCOCC1`, the AC50 entry is “inactive”.

As for `Clc1ccc(C2=C3CCCCn4c(-c5ccccc5)c[n+](c43)C2)cc1`, the AC50 was 1 µM (active).

On to `CCCCCCCCCn1cc(C(C)=O)c(=O)[nH]c1=O`, for which the AC50 entry was “inactive”. Same read-out and setting: the entry for `CN(C)C(=O)c1ccc(-c2ccc3ncnc(NCCN4CCOCC4)c3c2)cc1` is “inactive”. Same read-out and setting: the value for `CCSC(N)=Nc1ccc(C(F)(F)F)cc1` was “inactive”; that for `COc1cccc(Cn2c(=O)c(-c3ccc(Cl)cc3)nc3cnc(OC)nc32)c1` was “inactive”; that for `COc1ccc2nc(NC(=O)CSc3nnc(C)s3)sc2c1` was “inactive”. The same measure, in the same setting: the value for `CCSc1nc2c(c(=O)[nH]1)C(c1ccncc1)C(C(=O)OC(C)C)=C(C)N2` (stereo not given) was “inactive”.

As for `O=C(COc1ccc2ccccc2c1Br)NNC(=O)Nc1ccccc1`, the AC50 entry was “inactive”.
